For 36 compounds, growth results are on record in PubChem BioAssay (NCI).

About 83,000 compounds went through this panel and 20% of them were active in at least one assay; those are over-represented in the sample as a whole.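 Step 1: grow cells in 96-well plates. Step 2: add test compound at a single concentration. Step 3: incubate 48 h. Step 4: record percent growth.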 Unmarked numbers belong to inactive results. Activity calls are given as the source filed them. The calls were made as follows: active = growth percent below 10; inactive = the rest.

The subject of the experiment is HL-60(TB) leukemia. As to the kind of experiment: NCI-60 one-dose screen, 48 h (100 = growth as untreated, 0 = no growth, -100 = all killed). To be noted: 10 µM unless noted.
`O=C(COc1ccc(/C=C2\Cc3ccc(Cl)cc3C2=O)cc1)Nc1nccs1`: the growth is 67.3%. As for `COc1cc(/C=C/C(=O)/C=C(/C=C/c2ccc(OC(C)=O)c(OC)c2)OB(F)F)ccc1OC(C)=O`, the growth is 4.04% (active). Regarding `CC(=O)Nc1nc2c(s1)CCc1c-2cn(S(=O)(=O)c2ccccc2)c1-c1ccccc1`, the growth is 71%. In the case of `CN1CCN(Cc2ccc(NC(=O)c3cncc(C#Cc4cnn5ccccc45)c3)cc2C(F)(F)F)CC1`, the growth was -21.3% (active). The same measure for `Cn1cc(-c2csc(-c3cn(C)c4ccc(Br)cc34)n2)c2cnccc21`: -58.4% (active); for `O=C(CSc1nnc(-c2ccc(Cl)cc2)o1)c1ccccc1`: 90.9%; for `CCCCn1c(-c2ccc(C(=O)O/N=C(\N)c3ccc(OC)cc3)cc2)nc(-c2ccccc2)c1-c1ccccc1`: -62.5% (active).

Regarding `Cc1oc2c(Cc3ccc(NC(=O)c4ccc(Cl)cc4)cc3)ncnc2c1C(=O)NO`, the growth was 87.9%. Turning to `COc1cc(OC)c(/C=C/C(=O)c2c(N)cc(OC)cc2OC)c(OC)c1`, the growth is 12.7%. `c1ccc2c(c1)nc(-n1ccnc1)c1nc3ccccc3n12`: the growth is 101%. As to `O=C1NC(=O)C(Cc2ccc(OCc3ccc(-c4ccc(Cl)cc4Cl)cc3)cc2)S1` (stereo unspecified), the growth was 56.9%.

On to `COc1ccc(-n2c(C)cc(-c3ccccc3)c2C)cc1`, for which the growth was 23.2%.

For `COc1cc(C2CC(c3ccc(C)cc3)=NN2C=O)ccc1Oc1nc2c(c(=O)n(C)c(=O)n2C)n1C` (stereo unspecified), the growth was 111%. For `COc1ccc(N=C(c2ccccc2)C2C(=O)c3ccccc3C2=O)cc1`, the growth was 61.3%. The same measure for `COc1ccc(C2CC(c3ccc4ccccc4c3)=NN2c2nc(O)c(C3=c4cc(OC)ccc4=NC3=O)s2)cc1` (stereo unspecified): 36.2%; for `CN(C)c1nc(N)nc(Cn2c(-c3nonc3N)nc3ccccc32)n1`: 94.2%; for `CCOC(=O)c1cc(C(=O)c2ccc(Cl)cc2)n2ccc(-c3cc[n+](CC(=O)c4ccc(OC)cc4)cc3)cc12`: 24.9%. In the case of `COC(=O)N[C@H]1CCc2c(Cl)c(OC)c(OC)c(OC)c2-c2ccc(SC)c(=O)cc21`, the growth is -42.4% (active). For `O=C(O)CCNC1CCCCC1`, the growth was 97.5%. The value for `CCCCNc1ccc(Nc2ccccc2)cc1` was 16.5%. As to `COc1ccc(C2CC(c3ccc4ccccc4c3)=NN2/C=C2\SC(=S)N(NC(=O)Cc3ccccc3Nc3c(Cl)cccc3Cl)C2=O)cc1` (stereo unspecified), the growth is -27.4% (active). The value for `COc1ccc(O)c(-c2cc(-c3ccc(Cl)cc3)c(C#N)c(=O)[nH]2)c1` was 65.2%; that for `Cn1ncc2c(=O)nc3c(-c4ccccc4)n[nH]n3c21` was 107%. Regarding `O=C(COc1ccc(/C=C2\COc3ccccc3C2=O)cc1)Nc1nccs1`, the growth was -11.4% (active). Turning to `COc1ccc(-c2ncnc3c2ncn3CC#CCCl)cc1`, the growth was 48.8%. Take `Cc1c(C2=CCCCC2)c2ccccn2c1C(=O)c1cccc(S(=O)(=O)N2CCOCC2)c1`: the growth is 132%. The same measure for `COc1cc2oc(-c3cccc(C(=O)Nc4ccc(C#N)cc4)c3)cc(=O)c2c(O)c1OC`: 136%; for `COc1cccc(OC)c1OC(=O)c1ccccc1`: 110%.

As to `C=C(C)[C@@H]1CCC[C@]2(C(=O)OC)CC[C@]3(C)[C@@H](CC[C@@H]4[C@@]5(C)CCCNC(C)(C)[C@@H]5CC[C@]43C)[C@@H]12`, the growth is 96.7%. The same measure for `CNC(=O)c1cc(Oc2ccc3nc(NC(=O)Nc4ccc(F)cc4F)sc3c2)ccn1`: 98.3%; for `CN1CCC2(CC1)NC(=O)c1c(c3ccc(Cl)c(Cl)c3n1C)C2C#N` (stereo unspecified): 70.8%; for `O=C(/C=C/c1ccccc1Cl)c1ccc(O)cc1`: 60.2%.

For `C=CC[P+](c1ccccc1)(c1ccccc1)c1ccccc1`, the growth was 4.03% (active). On to `COc1ccc(Oc2ccc(/C=C/C(=O)c3ccc(OC)c(OC)c3)cc2)cc1`, for which the growth was -61.4% (active). Regarding `O=C1c2cccc3cc([N+](=O)[O-])cc(c23)C(=O)N1CCN1CCCC1`, the growth is -54.1% (active). Take `CCC(C)[C@H](NC(C)=O)C(=O)N[C@@H](CCCNC(=N)N)C(=O)N[C@@H](CCCCN)C(=O)N[C@@H](CC1CCC(O)CC1)C(=O)NC(C(=O)N[C@@H](CCSC)C(=O)N[C@@H](CCCNC(=N)N)C(=O)N[C@@]1(C)CCC/C=C\CCC[C@@](C)(C(=O)NC(C(=O)N[C@@H](CCC(=O)O)C(=O)N[C@@H](CC(C)C)C(=O)N[C@H](C(=O)N[C@@H](CCC(=O)O)C(N)=O)C(C)C)[C@@H](C)O)NC(=O)[C@H](CCC(N)=O)NC(=O)[C@H](CC(C)C)NC(=O)[C@H](CC(C)C)NC1=O)[C@@H](C)O` (stereo partly specified): the growth is 97.3%.
